In ChEMBL document CHEMBL3988442, “University of Dundee, Small-Polar-MMV Screening Library” (2021):
Among all 48,000 compounds or so, about 13,000 (27%) showed an effect of 50% or more. This is one part of the list.

Tested on: Wolbachia pipientis
Test: Anti-Wolbachia Cell-Based Screen
Assay type: functional
Parameters: scale not given: in the data most compounds retested in dose-response had high values
Conditions: 5 µM

Structure (SMILES)	Percent Effect
Cc1ccc(CN2CCCN(Cc3cscn3)CC2)cc1	8.803%
CCCN1C[C@H]2CC[C@@H]1CN(Cc1cccc(O)c1)C2	9.983%
CCC(CO)NC(=O)c1cc(COc2ccc(OC)cc2Cl)[nH]n1 (configuration not stated)	-12.2%
O=C(O)C(F)(F)F.c1cncc(CN2Cc3nccn3CC(Cn3cncn3)C2)c1 (configuration not stated)	126.5%
Cc1nc2cc(-c3nccn3C)nn2c(N2CCCC(O)C2)c1C.Cl (configuration not stated)	80.29%
CC1CN(C)c2ccccc2CN1C(=O)c1cnsn1 (configuration not stated)	-24.53%
COC(=O)c1sccc1S(=O)(=O)NCCC(O)c1ccoc1 (configuration not stated)	6.712%
Cc1ccc(C(C(=O)N2CCN(C(=O)c3ccc[nH]3)CC2)N(C)C)cc1 (configuration not stated)	1.987%
CCn1c(=O)nc2n1C(=O)N(c1cccc(Cl)c1)C2	5.675%
Cc1[nH]c2ccccc2c1-c1ccnc(NCCN2CCOCC2)n1	0.04004%
CN(C(=O)c1ccc(-n2ncc(C#N)c2N)cc1)C1CCCC1	106.6%
O=C(CCc1nc(Cl)n[nH]1)N[C@H]1CC[C@H]1NC1Cc2ccccc2C1	-20.04%
CC(C)CCOCCNC(=O)Nc1ccc(F)c(C(N)=O)c1	86.61%
CCCS(=O)(=O)N1CC[C@@H]2[C@@H]1CC(=O)N2Cc1csc(C)n1	71.41%
O=C(c1ccc(Cl)c(Cl)c1)N1CCCCC1C1OCCO1 (configuration not stated)	4.358%
COc1ccc(F)cc1S(=O)(=O)N1CCC(OC)CC1	11.35%
Nc1cc2c(nn1)CCN(C(=O)Cc1ccc3c(c1)CCCC3)C2	-1.547%
COC(=O)CN(Cc1ccccc1C)C(=O)CCNC(=O)C(C)(C)C	10.54%
CNC(=O)C1(c2cnccn2)CCCN1C(=O)c1ccccc1C (configuration not stated)	116.1%
CCO[C@H]1C[C@@H](O)C12CCN(S(=O)(=O)c1ccccc1OC)CC2	-9.049%
CCCOc1cccc(NS(=O)(=O)c2cc(C(=O)O)cs2)c1	12.59%
Cc1cc(C)nc(N2CC=C[C@@H]2C(=O)NCc2ccc3c(c2)OCO3)n1.Cl	87.31%
CNC(=O)CNC(=O)c1ccc(-c2scnc2C)nc1	75.09%

Structure (SMILES)	Percent Effect
Cc1nc(CN2CCCC(Nc3ncnc4ccsc34)C2)no1 (configuration not stated)	36.74%
O=S(=O)(NCc1cccnc1OC1CCCC1)N1CCOCC1	-7.047%
COc1ccc(-c2n[nH]cc2CN(C)Cc2nonc2C)c(F)c1	-4.147%
Cn1cnnc1C1CCCN(C(=O)CCc2ccc3c(c2)OCO3)C1 (configuration not stated)	6.982%
CC(C)S(=O)(=O)N(C)C(=O)CCc1ccsc1	-69.32%
Cc1cc(C(=O)NCCN2CCCC(C)C2)nn1C(C)(C)C (configuration not stated)	95.43%
O=C1COc2ccc(C(=O)NS(=O)(=O)c3ccc(F)cc3F)cc2N1	1.32%
O=C(C(CNCc1ccsc1)c1ccccc1)N1CCOCC1 (configuration not stated)	2.12%
CCc1c(C)nc2cc(C3CCN(Cc4cccc(F)c4)C3)nn2c1O (configuration not stated)	98.22%
Cc1ccc(C(=O)N2CCCN(Cc3cscn3)CC2)o1	108%
CNc1cc(C)nc(N2C[C@H](C3CC3)[C@@H](N)C2)n1	-22.96%
CC(C)c1nc(C2CCCN(C(=O)c3ccc4c(c3)OCO4)C2)no1 (configuration not stated)	127.5%
O=C(O)C(F)(F)F.O=S(=O)(c1cccs1)N1CC[C@H]2[C@H]1CCN2c1ncccn1	-7.709%
c1cnn(CC2CN(CCCOc3ccc4c(c3)OCO4)CCO2)c1 (configuration not stated)	1.566%
CCN1C(=O)CC[C@@H]2[C@H]1CCN2C(=O)Cc1cccc(OC)c1	-2.508%
F[C@@H]1CN(CC2CCCCC2)C[C@@H]1OCc1nc2ccccc2o1	-16.46%
CCn1ncc2c1C(COC)CN(c1ncc(F)cn1)C2.O=C(O)C(F)(F)F.O=C(O)C(F)(F)F (configuration not stated)	103.8%
Cc1nc(O)cc(CCNc2nc(N(C)C)nc(C)c2C)n1	19.28%
O=C1N[C@@H]2CCN(C(=O)C3CC3)[C@@H]2C(=O)N1c1ccc(F)cc1	-5.922%
O=S(=O)(Cc1ccccc1)c1nnc(N2CCOCC2)s1	4.64%
COCCN(Cc1ccncc1)C(=O)CCSCc1ccc(F)cc1	-3.369%
CC(NC(=O)c1cccc(CN2CCN(C)CC2)c1)c1nccs1 (configuration not stated)	12.68%
CC(C)C(NC(N)=O)C(=O)N1CCN(c2ccccc2Cl)C(=O)C1 (configuration not stated)	3.196%

Structure (SMILES)	Percent Effect
Cc1cnn(CC2CN(Cc3nnc(C(C)C)o3)CCO2)c1 (configuration not stated)	101.2%
O=C(c1cccc2[nH]ccc12)N1CCC2(CCOC2)C1 (configuration not stated)	-0.4242%
CC(C)n1ccnc1C1CCN(C(=O)c2ccccn2)CC1	-22.55%
Cc1noc(C)c1CN(C)C(=O)C1(N)CCCCC1	-29.06%
Cc1cc(C)c2[nH]c(=O)c(CN3CCCC4(C3)CN(C)C(=O)O4)cc2c1 (configuration not stated)	-2.953%
Cc1ccccc1C1CCN(CCNC(=O)CS(C)(=O)=O)C1 (configuration not stated)	-1.802%
Cc1cn2c(CN(C)C(=O)c3nccnc3N)c(C)nc2s1	-5.585%
CN(Cc1cccc(OCCO)c1)Cc1cccc2ncccc12	95.97%
Cc1ccc(NCc2ccc(C#N)cc2)c(CN(C)C)c1	-4.346%
c1cnnc(N2CCCC2CNCc2cnc(N3CCCC3)nc2)c1 (configuration not stated)	-1.846%
CSc1ccc(C(CC(=O)O)NC(=O)c2cc(C)on2)cc1 (configuration not stated)	6.189%
CS(=O)(=O)NC[C@]12COC[C@H]1CN(Cc1ccc3c(c1)OCO3)C2.O=C(O)C(F)(F)F	100.7%
CC(C)C(=O)N1CCN(Cc2cc(-c3ccncc3)nn2C)CC1	-9.87%
CC(=O)N(Cc1noc(C2CC2)n1)C1CCN(Cc2cccnc2)C1 (configuration not stated)	56.34%
CC(C)(C)C(=O)NCCC(=O)NS(=O)(=O)c1ccc2c(c1)OCCO2	-7.979%
Cc1ccc(Cn2cc(C)c(N)n2)cc1	101.5%
CC(C)(C)CCCC(=O)NS(=O)(=O)CC1CC1	-9.167%
Cc1ccn(CCNc2ncnc3c2CCN(S(C)(=O)=O)CC3)n1	5.573%
Cc1cc(N2CCN(Cc3ccccc3)CC(O)C2)nc(N)n1 (configuration not stated)	4.027%
CCCS(=O)(=O)N1C[C@H](N(C)Cc2ccco2)[C@@H]2OCCC[C@@H]21.O=C(O)C(F)(F)F	-9.069%
O=C(N[C@@H]1CN(c2ncccn2)[C@@H]2CCCO[C@@H]21)c1cscn1	-1.481%
